Shown are actives, neighbours in structure and some others; about 2.4% of the full set was active somewhere.
PfG6PD inh: PfG6PD (Plasmodium falciparum) enzyme inhibition. PfGluPho enzyme, NADPH resazurin-diaphorase fluorescence. inhibition, % at 20 µM. actives 0.78% (n = 350,000);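 active = inhibition reaching at least a set limit at 20 µM in the primary screen, cut at about 59% in these data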;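 note: 0% = DMSO wells with substrate and 100% = DMSO wells lacking glucose-6-phosphate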
PfM18AAP inh-1: PfM18AAP enzyme inhibition | actives 1.2% (n = 290,000) | inhibition, % at 7.35 µM | AID 1822 | recombinant PfM18AAP, H-Glu-NHMec fluorogenic cleavage;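 active = inhibition above the campaign mean inhibition over all tested compounds plus 3 SD, cut at about 28% in these data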;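 note: 0% = plate median of test compound wells and 100% = 2 mM ZnCl2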
APOBEC3G inh: blocks human APOBEC3G single-stranded DNA deamination. Q9HC16. recombinant A3G, ssDNA deamination FAM/TAMRA fluorescence. inhibition, % at 20 µM. actives 0.28% (n = 330,000). AID 493012;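 active = inhibition of at least 40% at 20 µM, with no more than 30% in the related APOBEC3A deaminase screen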;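 note: plate controls were DMSO wells with A3G for no effect and wells lacking A3G enzyme for full effect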
Yeast superoxide: yeast age-related superoxide inhibition as caloric restriction mimetic | S. cerevisiae aged cells, superoxide DHE fluorescence; active compounds read low | superoxide response (% of plate mean), % at 10 µM | AID 2690 | actives 0.18% (n = 330,000);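 active = superoxide response under a set limit, about three screen SD below normal, cut at about 65% in these data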;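 note: yeast aged for seven days with compound at 30 °C before DHE staining; 100% = average MFI of all compound-treated wells on the plate with controls excluded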
A3A deaminase: blocks human APOBEC3A ssDNA deamination. P31941. recombinant A3A, FAM/TAMRA ssDNA deamination fluorescence. inhibition, % at 20 µM. actives 0.41% (n = 330,000);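 active = at least 40% inhibition at 20 µM here, with at most 30% in a related deaminase screen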;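 note: plate controls were A3A with DMSO for no effect and wells lacking A3A enzyme for full effect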
Target sequence (P31941 whole entry, looked up): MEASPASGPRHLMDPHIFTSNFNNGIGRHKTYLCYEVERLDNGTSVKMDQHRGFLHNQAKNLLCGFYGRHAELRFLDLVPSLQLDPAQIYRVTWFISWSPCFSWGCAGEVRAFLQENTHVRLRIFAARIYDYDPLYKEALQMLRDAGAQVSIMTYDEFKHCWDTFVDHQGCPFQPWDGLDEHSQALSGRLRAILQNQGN
PfM18AAP inh-2: PfM18AAP inhibition, confirmation | shares compounds with PfM18AAP inh-1 | recombinant PfM18AAP, H-Glu-NHMec fluorogenic cleavage | inhibition, % at 7.35 µM | actives 28% (n = 2,400) | AID 2170;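 active = mean inhibition over replicate wells above the hit cutoff set for the earlier primary screen, cut at about 29% in these data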;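 note: 0% = median of test compound wells and 100% = 2 mM ZnCl2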
CTSL1 counter: counter-screen for PFM18AAP inhibitors: confirmation of human cathepsin L inhibitors | shares compounds with PfM18AAP inh-1 | purified cathepsin L1, Z-Leu-Arg-MCA fluorescence | inhibition, % at 5.96 µM | 2,400 tested, under 10 active;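 active = average inhibition across replicates above the hit cutoff set in the earlier primary screen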;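 note: 0% = median of test compound wells and 100% = Z-Phe-Ala-diazomethylketone 1 µM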
Starred values were filed as active, the others as inactive; x = no result shown.

SMILES	PfG6PD inh	PfM18AAP inh-1	APOBEC3G inh	Yeast superoxide	A3A deaminase	PfM18AAP inh-2	CTSL1 counter
Oc1ccccc1/C=N/Nc1nccnc1Cl	-4.6	23.3	-1.2	90.2	2.2	x	x
O=C(CSc1cc(Cl)ccc1Cl)NC1CCCc2ccccc21 (stereo unspecified)	-10.2	-1.6	-7.6	104.2	-5.2	x	x
O=C(O)c1ccccc1N/N=C/c1cc(Br)cc(Br)c1O	-33.4	5.6	-3.9	100.3	3.0	x	x
C=CCn1c2ccccc2c2n[nH]c(=S)nc21	49.8	40.0*	3.1	95.9	-8.3	-13.2	-2.2
O=C(COC(=O)c1ccccc1NC(=O)c1ccccc1)c1ccc([N+](=O)[O-])cc1	26.7	40.4*	-7.4	111.4	-1.0	-19.3	5.5
C/C(=N\NC(=O)c1cc(O)ccc1O)c1cccc(NC(=O)c2ccc(Cl)cc2)c1	33.5	35.9*	6.5	89.6	10.3	-49.6	-7.3
COc1ccccc1NS(=O)(=O)c1cc(NC(=O)C2CC2)ccc1N1CCOCC1	x	42.0*	6.0	107.7	1.9	-26.9	0.7
COc1cc(OC)c(C(=O)NCCCN2CCOCC2)cc1OC	1.7	56.6*	-3.4	101.0	0.0	-35.1	-2.8
NS(=O)(=O)c1ccc(NC(=S)NC2CC2)cc1	1.1	32.3*	-0.5	93.8	-4.8	-1.8	-1.5
Cc1ccc(C)c(NC(=S)c2ccc3ccccc3n2)c1	-9.7	-11.0	0.4	100.6	3.0	x	x
COCCNC(=O)c1cc2ncc(Br)cn2n1	0.2	0.6	-6.0	101.7	8.8	x	x
NS(=O)(=O)c1ccc(NC(=S)NNC(=O)c2ccc(Br)o2)cc1	-9.9	33.0*	-4.6	90.0	-3.8	-2.4	-1.2
COC(=O)c1ccccc1S(=O)(=O)NNC(=O)c1nn(C)c(=O)c2ccccc12	0.2	x	-3.7	85.0	-2.7	x	x
CC(=O)Nc1cccc(NC(=O)CSc2n[nH]c(-c3ccccc3)n2)c1	-1.1	x	-7.0	123.1	-1.6	x	x
O=C(O)CCCCCN1C(=O)C(O)=C(C(=O)/C=C/c2ccccc2)C1c1ccc2c(c1)OCO2 (stereo unspecified)	-27.0	54.9*	-4.0	98.5	-3.2	-1.1	1.9
CCOC(=O)c1oc2c(O)c(O)ccc2c(=O)c1-c1nncn1-c1ccccc1	-15.1	46.1*	-4.4	105.2	-1.4	26.0	5.0
COc1ccc(-n2cnc3ccccc32)cc1	2.8	-5.6	-4.2	89.4	-0.8	x	x
CCCOC(=O)Nc1ccc(S(=O)(=O)Nn2cnnc2)cc1	-5.1	48.4*	-6.8	92.3	1.3	51.4*	-4.0
CN1/C(=C\C(=O)CSc2ncn[nH]2)C(C)(C)c2ccccc21	-4.5	66.3*	-4.5	97.1	-0.4	16.2	1.6
O=c1c2ccccc2cnn1Cc1n[nH]c(=S)n1-c1ccccc1Cl	21.2	37.9*	15.0	105.5	-2.7	5.7	0.9
Cc1ccc2c(c1)C1CN(C)CCC1N2C(=O)COc1ccc(N(C)C(=O)C(C)(C)C)cc1 (stereo unspecified)	-5.7	2.1	1.3	99.8	8.8	x	x
Cc1cc(NC(=O)c2ccc([N+](=O)[O-])cc2)n(CCC#N)n1	4.8	0.6	-6.3	93.2	-1.5	x	x
COc1ccc(S(=O)(=O)Nc2cc(Sc3ncn[nH]3)c(O)cc2C)cc1	17.7	x	-4.1	85.0	-1.9	x	x
Cc1ccc(-c2nn[nH]n2)cc1	2.3	-13.0	1.7	106.7	2.1	x	x
N#Cc1c(N)sc2c1CCCCCC2	45.7	42.7*	-1.5	78.5	4.4	-6.3	-0.4
SMILES	PfG6PD inh	PfM18AAP inh-1	APOBEC3G inh	Yeast superoxide	A3A deaminase	PfM18AAP inh-2	CTSL1 counter
O=c1cc(-c2ccc(O)cc2)oc2c(O)c(O)c(O)c(O)c12	-18.1	51.6*	1.2	96.3	29.2	17.7	1.6
CCn1ncc(-c2cc(C(=O)O)no2)c1C	-9.9	2.6	-3.9	87.1	-3.1	x	x
CCOC(=O)N1CCN(C(=O)C(=O)Nc2sc3c(c2C(N)=O)CC(C)(C)OC3)CC1	8.3	16.1	-5.7	101.2	-5.3	x	x
CC(C)n1c(=O)[nH][nH]c1=S	74.7*	56.8*	4.2	93.0	-7.8	36.0*	0.8
CCN(CC)c1ccc2nc3ccc(N)cc3[n+](-c3ccccc3)c2c1	-3.3	x	11.0	x	16.7	x	x
CCCc1cc(-c2ccc3c(c2)COc2c4ccccc4nn2-3)on1	-10.2	x	-6.8	95.0	-1.2	x	x
